Measured values: PubChem BioAssay
Active and inactive are the calls of the source.

Tests used:
[1] = system: PRMT1 (protein arginine N-methyltransferase 1); test: small molecules binding arginine methyltransferase PRMT1 – biochemical, small-molecule microarray, 635 nm fluorescence, primary screen (AID 1088); settings: higher = more signal;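 further: binding of Prmt1 protein to compounds spotted on small-molecule microarray slides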
[2] = growth effects on S. cerevisiae YJM789 – YJM789 clinical isolate, OD600, 24 h, basal, primary screen (AID 1089); settings: higher = more signal, called active from +8 up or from −8 down;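 further: growth of clinical yeast isolate S. cerevisiae YJM 789 seeded 1000 cells per well; test concentration not given here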
[3] = S. pombe growth modifiers, basal conditions – strain 972, OD600, 24 h, no modulator, primary screen (AID 1090);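 further: basal condition with compound alone and no growth modifier present; test concentration not given here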; settings: S. pombe 972 growth, higher = more signal, called active from +8 up or from −8 down
[4] = budding yeast growth modifiers under rapamycin – strain BY4716, OD600, 96 h, primary screen (AID 1091); further: test concentration not given here; settings: S. cerevisiae BY4716 + rapamycin, higher = more signal, called active from +8 up or from −8 down
[5] = target: Torsin-1A-interacting protein 2 (Homo sapiens) (UniProt Q8NFQ8); test: small molecules binding lysate-expressed LULL1 – cell lysate, human LULL1 lysate, 635/667 nm fluorescence, primary screen (AID 1092); settings: small-molecule microarray, hLULL1 lysate binding, 635 nm fluorescence; higher = more signal;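 further: probe is lysate of COS7 cells overexpressing human LULL1; score merges per-feature 667 nm fluorescence with signal-to-noise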
Sequence of Torsin-1A-interacting protein 2 (Homo sapiens) (Q8NFQ8 whole entry, looked up): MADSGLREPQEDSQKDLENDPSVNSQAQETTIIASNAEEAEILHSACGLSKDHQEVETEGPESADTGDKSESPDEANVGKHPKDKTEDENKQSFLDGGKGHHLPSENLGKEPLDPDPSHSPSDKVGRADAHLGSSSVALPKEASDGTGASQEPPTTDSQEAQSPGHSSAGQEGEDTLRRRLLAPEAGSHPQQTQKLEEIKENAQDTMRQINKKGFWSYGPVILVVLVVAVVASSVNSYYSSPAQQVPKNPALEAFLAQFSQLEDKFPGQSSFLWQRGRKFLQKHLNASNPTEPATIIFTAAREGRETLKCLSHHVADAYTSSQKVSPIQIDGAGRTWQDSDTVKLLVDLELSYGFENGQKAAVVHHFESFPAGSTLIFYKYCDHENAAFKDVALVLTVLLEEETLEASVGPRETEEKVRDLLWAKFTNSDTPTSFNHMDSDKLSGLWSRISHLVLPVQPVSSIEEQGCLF

[6] = optical density change of DRC41 E. coli – strain DRC41, OD650, 24 h, E. coli filamentation project, primary screen (AID 1093);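 further: MC1000 strain lacking acrAB efflux and sulA so SOS filamentation is blocked; test concentration not given here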; settings: E. coli DRC41 growth, higher = more signal, called active from +8 up or from −8 down
[7] = probe aLefty2 binding to arrayed compounds – biochemical, biotinylated probe, 635/667 nm fluorescence, primary screen (AID 1094); settings: small-molecule microarray, higher = more signal;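 further: score merges spot fluorescence near 667 nm with spot signal-to-noise ratio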
[8] = system: Noggin (protein binding on small-molecule microarray); test: small molecules binding Noggin protein – biochemical, 635/667 nm fluorescence, primary screen (AID 1095); settings: 635 nm fluorescence, higher = more signal;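 further: score merges 667 nm feature fluorescence with signal to noise over triplicate slides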
[9] = target: Neurogenic locus notch homolog protein 3 (Homo sapiens) (UniProt Q9UM47); test: small molecules binding NOTCH3 protein – biochemical, 635/667 nm fluorescence, primary screen (AID 1096); settings: small-molecule microarray, 635 nm fluorescence, higher = more signal
Sequence of Neurogenic locus notch homolog protein 3 (Homo sapiens) (Q9UM47 whole entry, looked up): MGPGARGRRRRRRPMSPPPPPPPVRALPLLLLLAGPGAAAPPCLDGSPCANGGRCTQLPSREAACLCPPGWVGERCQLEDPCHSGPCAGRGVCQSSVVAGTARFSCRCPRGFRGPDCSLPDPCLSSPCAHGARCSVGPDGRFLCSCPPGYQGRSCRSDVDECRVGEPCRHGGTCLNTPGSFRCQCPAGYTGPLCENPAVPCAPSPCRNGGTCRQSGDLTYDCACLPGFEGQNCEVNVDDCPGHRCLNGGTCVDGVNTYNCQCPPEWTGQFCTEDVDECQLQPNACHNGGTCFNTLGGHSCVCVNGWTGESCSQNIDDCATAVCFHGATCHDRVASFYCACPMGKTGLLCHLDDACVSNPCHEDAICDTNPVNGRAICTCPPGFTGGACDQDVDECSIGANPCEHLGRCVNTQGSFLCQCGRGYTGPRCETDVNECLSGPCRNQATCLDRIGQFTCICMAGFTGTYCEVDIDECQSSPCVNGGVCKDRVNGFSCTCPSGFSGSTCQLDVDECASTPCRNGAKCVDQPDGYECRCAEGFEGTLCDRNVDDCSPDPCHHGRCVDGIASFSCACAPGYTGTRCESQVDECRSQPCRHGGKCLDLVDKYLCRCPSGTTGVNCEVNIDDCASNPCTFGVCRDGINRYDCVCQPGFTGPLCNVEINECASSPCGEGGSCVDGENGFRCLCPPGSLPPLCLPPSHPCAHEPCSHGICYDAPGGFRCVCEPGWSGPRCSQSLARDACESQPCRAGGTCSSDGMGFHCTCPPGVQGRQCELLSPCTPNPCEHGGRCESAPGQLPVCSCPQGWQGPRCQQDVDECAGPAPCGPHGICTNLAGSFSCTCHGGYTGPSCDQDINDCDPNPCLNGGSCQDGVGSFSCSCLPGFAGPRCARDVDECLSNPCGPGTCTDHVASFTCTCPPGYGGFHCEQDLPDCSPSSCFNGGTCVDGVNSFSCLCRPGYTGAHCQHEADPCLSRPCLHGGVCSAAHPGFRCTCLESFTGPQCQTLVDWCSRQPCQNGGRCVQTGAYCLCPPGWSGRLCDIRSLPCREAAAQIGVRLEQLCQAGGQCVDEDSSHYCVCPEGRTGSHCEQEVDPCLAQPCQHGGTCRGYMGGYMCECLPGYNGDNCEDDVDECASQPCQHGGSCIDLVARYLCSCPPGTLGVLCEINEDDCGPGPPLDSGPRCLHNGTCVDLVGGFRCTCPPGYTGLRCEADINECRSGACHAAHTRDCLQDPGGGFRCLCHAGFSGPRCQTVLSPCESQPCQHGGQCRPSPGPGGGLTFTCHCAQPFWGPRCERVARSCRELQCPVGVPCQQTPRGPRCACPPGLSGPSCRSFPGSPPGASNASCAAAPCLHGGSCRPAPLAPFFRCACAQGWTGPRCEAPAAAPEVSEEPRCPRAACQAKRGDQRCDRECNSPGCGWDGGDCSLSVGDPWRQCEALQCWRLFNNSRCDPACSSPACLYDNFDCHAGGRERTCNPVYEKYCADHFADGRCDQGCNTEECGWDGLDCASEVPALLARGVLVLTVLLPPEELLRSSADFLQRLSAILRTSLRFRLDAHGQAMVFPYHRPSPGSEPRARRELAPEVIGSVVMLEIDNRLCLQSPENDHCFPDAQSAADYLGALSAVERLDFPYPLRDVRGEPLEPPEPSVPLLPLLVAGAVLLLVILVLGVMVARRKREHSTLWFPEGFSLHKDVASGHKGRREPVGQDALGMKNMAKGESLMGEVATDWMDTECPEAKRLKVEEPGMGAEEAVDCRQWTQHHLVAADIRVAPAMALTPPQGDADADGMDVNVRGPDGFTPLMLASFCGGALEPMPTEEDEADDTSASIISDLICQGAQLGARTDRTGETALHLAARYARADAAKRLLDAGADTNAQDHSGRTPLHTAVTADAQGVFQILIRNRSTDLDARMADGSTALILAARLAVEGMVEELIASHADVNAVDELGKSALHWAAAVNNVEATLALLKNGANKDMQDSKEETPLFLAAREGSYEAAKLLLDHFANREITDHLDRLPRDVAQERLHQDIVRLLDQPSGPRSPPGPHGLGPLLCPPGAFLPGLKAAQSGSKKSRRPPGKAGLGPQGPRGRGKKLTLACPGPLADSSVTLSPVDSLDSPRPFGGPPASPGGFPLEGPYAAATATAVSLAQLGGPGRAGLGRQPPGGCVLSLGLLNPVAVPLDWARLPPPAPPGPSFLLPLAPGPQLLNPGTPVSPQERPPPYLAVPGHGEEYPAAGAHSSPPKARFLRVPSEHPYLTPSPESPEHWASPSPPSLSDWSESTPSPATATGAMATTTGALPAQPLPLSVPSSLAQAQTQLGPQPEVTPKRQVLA

[10] = probe aEGFR binding to arrayed compounds – biochemical, biotinylated probe, 635/667 nm fluorescence, primary screen (AID 1097); settings: small-molecule microarray, higher = more signal;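 further: probe is a biotinylated anti-EGFR antibody binding compounds printed on slides; score combines fluorescence near 667 nm and signal to noise of each spot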

| SMILES | composite z-score [1] | z-score [2] | z-score [3] | z-score [4] | composite z-score [5] | z-score [6] | composite z-score [7] | composite z-score [8] | composite z-score [9] | composite z-score [10] |
| --- | --- | --- | --- | --- | --- | --- | --- | --- | --- | --- |
| Cc1ccc(S[C@]2(C(=O)NCc3ccccc3)CC(=O)N(C(C)C)[C@@H]2c2ccc(CO)cc2I)cc1 | 0.448 | -2.82 (inactive) | -1.38 (inactive) | 0.317 (inactive) | 1.73 | 0.349 (inactive) | 0.299 | -0.466 | -0.44 | -0.229 |
| Cc1ccc(C(C)CC(O)C2C=CC3C(=O)N(c4ccccc4)C(=O)C3N2Nc2ccc(C(C)C)cc2)o1 (stereo not given) | 0.843 | 0.379 (inactive) | 0.0145 (inactive) | 0.842 (inactive) | 1.28 | -1.36 (inactive) | 0.295 | -0.641 | 1.04 | 0.14 |
| C=C(C(=O)CC[C@H](OC(C)=O)c1cccc(OCCO)c1)C(C)C | 0.385 | 0.574 (inactive) | -0.299 (inactive) | -0.0905 (inactive) | 0.355 | 1.04 (inactive) | -0.121 | -0.621 | -0.594 | -0.113 |
| CC(=O)N1Cc2ccccc2C[C@]2(N=C(c3ccc(OCCCO)cc3)O[C@@H]2c2ccccc2)C1=O | 1.55 | 0.369 (inactive) | -2.91 (inactive) | 13.6 (active) | 3.07 | 1.52 (inactive) | 0.0081 | 0.648 | 1.07 | 0.0557 |
| CCCCN1CC=CC23O[C@@H]4C=CCOC(=O)[C@@H]4[C@H]2C(=O)N(C(C)CO)[C@@H]3C1=O (stereo not given in full) | -1.57 | -0.543 (inactive) | -1.22 (inactive) | -0.557 (inactive) | -0.449 | -0.479 (inactive) | -0.205 | -0.929 | -1.25 | -0.216 |
| CC=CC(O)C1C=CC2C(=O)N(c3ccccc3)C(=O)C2N1Nc1ccc([N+](=O)[O-])cc1 (stereo not given) | 0.725 | -0.0987 (inactive) | 1.17 (inactive) | 1.44 (inactive) | 2.65 | -0.699 (inactive) | -0.0931 | 0.257 | 0.512 | 0.0007 |
| CC(=O)NCCCC[C@@H]1NC(=O)[C@@H]2C[C@H](C(=O)O)[C@H](c3ccc(O)cc3)N2C1=O | -0.728 | 0.611 (inactive) | 1.36 (inactive) | 0.442 (inactive) | 2.17 | 0.129 (inactive) | 0.0208 | -1.42 | -1.27 | -0.322 |
| C[N+](C)(C)CCCC[C@@H]1NC(=O)[C@@H]2C[C@H](C(=O)O)[C@H](c3ccc(O)cc3)N2C1=O | -0.701 | 0.151 (inactive) | 0.229 (inactive) | -1.27 (inactive) | -0.972 | 0.0772 (inactive) | -0.0943 | -0.342 | -0.694 | -0.269 |
| O=C1C[C@@](C(=O)NCC(F)(F)F)(c2ccc([N+](=O)[O-])cc2)[C@@H](c2ccc(CO)cc2)N1C1CCCCC1 | 1.56 | -0.748 (inactive) | -0.209 (inactive) | -0.917 (inactive) | 3.48 | 0.258 (inactive) | 0.11 | 0.956 | 0.823 | -0.0271 |
| CCOC(=O)C[C@H]1[C@H](OC(=O)Cc2ccc3c(c2)OCO3)[C@@H](NC(=O)C2CCCCC2)c2cc(OCCCO)ccc2N1C(=O)c1ccc2ccccc2n1 | 0.688 | 0.327 (inactive) | -1.46 (inactive) | -0.591 (inactive) | 1.34 | 0.848 (inactive) | -0.0798 | 1.98 | 1.09 | 0.0428 |
| O=C1O[C@@H](c2ccccc2)[C@@H](c2ccccc2)N2[C@@H](c3ccccc3OCCO)[C@]3(C(=O)Nc4ccc(C#CCCO)cc43)[C@@H](C(=O)Nc3nc4ccccc4s3)[C@H]12 | 1.55 | 1.49 (inactive) | -0.487 (inactive) | 3.2 (inactive) | 2.64 | 1.59 (inactive) | 0.259 | 0.448 | 1.05 | 0.131 |
| CCOC(=O)C[C@H]1[C@H](OC(=O)c2ccc(C(=O)c3ccccc3)cc2)[C@@H](NC(=O)c2ccc3ccccc3c2)c2cc(OCCCO)ccc2N1C(=O)c1ccccc1 | 1.56 | -0.79 (inactive) | -0.681 (inactive) | -0.278 (inactive) | 2.54 | -0.551 (inactive) | 0.0773 | 0.354 | 1.09 | 0.116 |
| COCCOC(=O)N1C(=O)[C@@]2(c3cc(C#CC4=CCCCC4)ccc31)[C@H](c1ccc(O)cc1)N1[C@H](c3ccccc3)[C@H](c3ccccc3)OC(=O)[C@H]1[C@@H]2C(=O)Nc1nc2ccccc2s1 | 1.54 | 0.724 (inactive) | 0.0687 (inactive) | 0.801 (inactive) | 3.5 | -0.249 (inactive) | -0.141 | 0.824 | 1.04 | 0.178 |
| CC(C)(C)OC(=O)CC[C@@]1(C(=O)O)N=C(c2ccc(OCCCO)cc2)O[C@@H]1c1ccccc1CN=[N+]=[N-] | 1.29 | 0.947 (inactive) | 0.642 (inactive) | 0.0515 (inactive) | 2.84 | 0.882 (inactive) | 0.36 | -0.195 | 0.44 | 0.272 |
| Cc1ccc(S[C@]2(C(=O)NC(C)C)CC(=O)N(Cc3ccccc3C(F)(F)F)[C@@H]2c2ccc(CO)cc2I)cc1 | 1.13 | -2.32 (inactive) | -4.49 (inactive) | 1.18 (inactive) | 0.515 | -1.73 (inactive) | 0.0844 | -0.76 | -0.669 | -0.283 |
| COC(=O)Cn1c(C(=O)N2CCCC2)cc2c1C[C@H]1CN(C(=O)c3ccccc3)[C@@](Cc3ccc(F)cc3)(C(=O)OC)[C@@H]21 | -0.533 | -1.98 (inactive) | 0.562 (inactive) | -1.24 (inactive) | 2.03 | 0.782 (inactive) | -0.0199 | -0.405 | -0.251 | -0.363 |
| CC(C)C(O)C1C=CC2C(=O)N(C)C(=O)C2N1Nc1ccccc1 (stereo not given) | 0.694 | 0.324 (inactive) | -0.163 (inactive) | 0.204 (inactive) | 3.3 | -0.381 (inactive) | 0.873 | 0.206 | 0.707 | 0.515 |
| CCC[C@@H]1C[C@@]1(CCC)[C@@H](NP(=O)(c1ccccc1)c1ccccc1)c1ccc(Cl)cc1 | -0.189 | 1.2 (inactive) | 0.095 (inactive) | 0.956 (inactive) | 0.334 | -1.79 (inactive) | -0.0703 | 0.112 | -0.151 | -0.233 |
| CC1CC/C=C\[C@H]2OC34C=CCN(c5ccc6ccccc6c5)C(=O)[C@H]3N(C(CO)C(C)C)C(=O)[C@@H]4C2C(=O)O1 (stereo not given in full) | 0.445 | -1.03 (inactive) | -1.55 (inactive) | -0.797 (inactive) | 1.76 | -0.578 (inactive) | -0.0313 | -0.0033 | 0.135 | -0.126 |
| CCCCN1CC=CC23O[C@@H]4C=CCOC(=O)[C@@H]4[C@H]2C(=O)N(CCCO)[C@@H]3C1=O (stereo not given in full) | 0.412 | 0.228 (inactive) | -0.399 (inactive) | -0.191 (inactive) | 2.41 | 1.42 (inactive) | -0.145 | -0.957 | -0.366 | -0.285 |
| C=C(C(=O)CC[C@H](OC(=O)c1cccnc1)c1cccc(OCCO)c1)C(C)C | 1.03 | 0.865 (inactive) | 0.167 (inactive) | 1.1 (inactive) | 0.391 | 0.483 (inactive) | -0.017 | -0.367 | -0.424 | -0.0238 |
| COC(=O)[C@@]1(Cc2ccc(OC)cc2)[C@H]2c3cc(C(=O)N4CCCC4)n(CCc4cc5ccccc5[nH]4)c3C[C@H]2CN1C(=O)c1ccccc1 | 0.907 | 0.596 (inactive) | 2.61 (inactive) | 1.72 (inactive) | 3.43 | -0.12 (inactive) | 0.507 | 0.364 | 1.05 | 0.0464 |
